Source: PubChem (several laboratories)
Anthrax LF inh2 – anthrax lethal factor protease inhibition; P15917; multiplex microsphere protease cleavage assay, LF; inhibition, % at 10 µM; 360,000 tested, 0.12% active; AID 588501; further: plate controls were buffer without enzyme for full effect and enzyme alone for no effect
MazEF act – activators of E. coli MazEF toxin-antitoxin RNase; P0AE70; FAM/BHQ RNA-DNA oligo cleavage fluorescence, 5 h; activation, % at 20 µM; 350,000 tested, 0.32% active; AID 504720; in the data active means activation above about 50%
Target sequence (P0AE70 whole entry, looked up): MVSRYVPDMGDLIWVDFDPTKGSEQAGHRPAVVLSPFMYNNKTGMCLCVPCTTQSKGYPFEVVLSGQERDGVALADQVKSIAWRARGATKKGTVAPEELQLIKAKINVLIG
BH1578 lux ind – quorum light induction in luxS cqsA deficient V. cholerae; AID 588436; V. cholerae BH1578 lux reporter, luminescence, 6 h; 350,000 tested, 0.16% active; activation, % at 18.7 µM; in the data active means activation mostly above about 9.7%, no sharp cut-off; inconclusive means no clear call, values can overlap the other calls; inactive means mostly below about 3.7%
BoNT-A LC inh2 – BoNT A light chain protease inhibition | AID 588499 | inhibition, % at 10 µM | multiplex microsphere protease substrate cleavage, flow cytometry | 360,000 tested, 0.17% active; further: plate controls were buffer without enzyme for full effect and enzyme alone for no effect
Autofluor counter – counter-screen for toxin protease inhibitors: compound fluorescence; compound autofluorescence counterscreen, microsphere flow cytometry; active compounds read high; AID 624483; 360,000 tested, 3.1% active; fluorescence intensity (no concentration beside the values); in the data active means fluorescence intensity above about 16000; inconclusive means no clear call, values can overlap the other calls
BoNT-F LC inh – blocks Botulinum neurotoxin F light chain protease. AID 588497. 360,000 tested, 0.22% active. Multiplex microsphere protease cleavage assay, flow cytometry. inhibition, % at 10 µM; in the data active means inhibition above about 35%, passing the limit was not always enough; inconclusive means no clear call, values can overlap the other calls; further: plate controls were buffer without enzyme for full effect and enzyme alone for no effect
* = called active by the depositor; i = inactive; ? = inconclusive; . = not tested or not shown. Most compounds without a hit are left out; they make up all but 3.9% or so of the library. Unless noted, no stated cut-off is given here; in the data, active means inhibition above about 30%; inconclusive means no clear call, values can overlap the other calls; inactive means below that.

SMILES | Anthrax LF inh2 | MazEF act | BH1578 lux ind | BoNT-A LC inh2 | Autofluor counter | BoNT-F LC inh
Cc1cccc(C)c1NC(=S)NC(=O)CCc1ccccc1 | -2 | -1 | i | 0 | 5612 | 2
O=C(Nc1ccc(F)cc1)N1CCC(c2nc3c(nnn3Cc3cccc(Cl)c3)c(=O)[nH]2)CC1 | -2 | -13 | 0 | -5 | 25569* | -10
OCCC1CN(Cc2cccn2-c2ccccn2)CCN1Cc1ccccc1 (centres undefined) | 3 | 598* | -1 | 0 | 4414 | -3
Cc1cccc(C(=O)O/N=C2/CC3CCC2(C)C3(C)C)c1 (centres undefined) | 9 | -2 | -5 | 1 | 4506 | -8
Cc1c(C(=O)NCc2ccccn2)sc2nc(-c3ccc(F)cc3)cn12 | -8 | 0 | i | 1 | 19364* | 1
COc1cccc(CNC(=O)N2CCN(c3ccccc3)CC2)c1 | 2 | -1 | -2 | 0 | 4954 | 1
CCOC(=O)C(=O)Nc1ccccc1C(=O)OCC | -2 | 1 | 0 | -2 | 3848 | -6
COc1ccc(CNC(C)(C)C)cc1Cl | -1 | 5 | 0 | 0 | 16540* | 1
CC(C)=CCc1c(O)ccc2c1OC(c1ccc(O)c(O)c1)CC2=O (centres undefined) | -3 | 86* | 0 | -2 | 6073 | -12
Cn1c(SCC(=O)N2CCCC2)nnc1-c1ccc(S(=O)(=O)N2CCCC2)cc1 | -1 | 9 | 0 | 0 | 10121 | 0
CCOc1ccc(C(CC(=O)O)NC(=O)c2ccco2)cc1 (centres undefined) | -7 | 0 | i | ? | 19729* | 3
CC1(C(=O)Nc2cccc(OC(F)(F)F)c2)Cc2c(-c3cccc(C(N)=O)c3)ccnc2O1 (centres undefined) | -6 | . | -1 | 0 | 3160 | -8
O=C(NCC(c1ccco1)N1CCCC1)c1ccc(S(=O)(=O)Nc2ccc(F)cc2)cc1 (centres undefined) | -3 | -16 | -1 | 0 | 9656 | -3
O=C(CSc1cn[nH]n1)Nc1cccc(C(F)(F)F)c1 | 0 | 9 | i | 1 | 3169 | -2
Cc1csc(N/N=C/c2ccc(O)c([N+](=O)[O-])c2)n1 | -5 | -1 | i | 0 | 22477* | -5
Cc1nn(C)c(C)c1NS(=O)(=O)c1ccccc1Cl | -1 | 3 | 0 | 2 | 2910 | 2
N#Cc1ccc(C(=O)Nc2ccc(N3CCN(C(=O)c4ccco4)CC3)cc2)c(F)c1 | 0 | 49 | i | -2 | 24354* | -7
Cc1cccc(C(=O)Nc2cccnc2Cl)c1 | -25 | 13 | 0 | 66* | 2572 | -160
CCOC(=O)C1CCN(c2nc3ccccc3nc2C(C#N)C(=O)OC(C)C)CC1 (centres undefined) | 5 | 351* | 7 | 6 | 2860 | 21
COc1cccc(-n2nc(C(=O)N3CC(C)CC(C)C3)c3ccccc3c2=O)c1 (centres undefined) | -8 | -3 | 0 | 6 | 20358* | 8
CCN(CC)C(=O)c1ccc(NC(=O)c2cccc(F)c2)cc1 | -4 | 7 | -6 | -1 | 20909* | -3
CC(=O)Oc1ccc(/C=c2\sc3ncnn3c2=O)cc1 | -3 | -17 | i | 0 | 22478* | 2
CCOc1ccccc1NC(=O)COc1cccc(-n2cnnn2)c1 | -2 | 4 | i | -2 | 23672* | -4
OCc1ccccc1NC(=S)Nc1cccnc1 | -3 | -10 | i | -7 | 25402* | -8
CCOCCCNC(=O)c1c[nH]c2cc(OC)ccc2c1=O | -2 | 6 | -1 | 0 | 4571 | -3
SMILES | Anthrax LF inh2 | MazEF act | BH1578 lux ind | BoNT-A LC inh2 | Autofluor counter | BoNT-F LC inh
O=C(NCc1ccccn1)Nc1cccc([N+](=O)[O-])c1 | 2 | -8 | 0 | 0 | 5244 | 7
CCc1cc(C(=O)NCC(c2ccc(OC)cc2)N2CCOCC2)sc1C (centres undefined) | ? | 2 | -1 | ? | ? | ?
CC1CCN(C(=O)C(=O)c2cn(CC(=O)N3CCCCCC3)c3ccccc23)CC1 | 38* | -3 | i | 37* | 6694 | 8
O=C(NC1CCCC1)c1n[nH]c2ccccc12 | -1 | 10 | -1 | -1 | 4279 | -4
Cc1oc2c(CN3CCCCC3)c(O)ccc2c(=O)c1-c1ccc(Cl)cc1 | -1 | 10 | i | -1 | 3884 | 18
O=S(=O)(Nc1ccc(S(=O)(=O)Nc2nccs2)cc1)c1ccc2c(c1)OCCO2 | -2 | 11 | -2 | -1 | 16416* | -5
COC(=O)[C@]12CCCCC=C1N(Cc1ccccc1)C(=O)[C@H](CC(=O)NCCC(C)C)C2 | 6 | . | . | 0 | 4330 | 17
CCN(CC)CCN1C(=O)c2ccccc2NC1c1ccc(F)cc1 (centres undefined) | 0 | 3 | 0 | 0 | 9923 | 0
CCCCc1cc(=O)oc2c(CN3CCCC3)c(O)ccc12 | 0 | 9 | i | -2 | 20462* | -4
CC1Oc2ccccc2N(Cc2ccccc2Cl)C1=O (centres undefined) | -2 | -2 | -2 | -1 | 23481* | -2
COc1cccc(C(=O)N2CCCN(C)CC2)c1OC | 16 | 12 | 0 | 4 | 3084 | 37*
Nc1c(S(=O)(=O)c2cccs2)c2nc3ccccc3nc2n1Cc1cccs1 | -1 | 8 | 0 | 0 | 2901 | -4
CCCCCCOC(=O)C(C#N)c1nc2ccccc2nc1N1CCN(C)CC1 (centres undefined) | 25 | 9 | 0 | 4 | 8819 | 2
Cn1cnc([N+](=O)[O-])c1Oc1ccc2ccccc2c1 | 1 | 5 | 0 | 0 | 2152 | 6
N#C/C(=C\c1c(Cl)cccc1Cl)c1nc2ccccc2o1 | 8 | -18 | 0 | 8 | 6198 | 49*
Cc1ccc(-c2nc3sc4c(c3c(=O)n2N)CC(C)(C)OC4)cc1 | 2 | 6 | 17* | -2 | 11003 | -2
COc1cccc(C(=O)Nc2c(F)c(F)c(F)c(F)c2F)c1 | 1 | -1 | i | -2 | 20193* | -5
CSCCC(=O)N1CCN(CC(=O)N2CCCC2)CC1 | 2 | 4 | 0 | -1 | 5721 | -3
COc1ccc(CCNC(=O)CN(c2cccc([N+](=O)[O-])c2)S(C)(=O)=O)cc1OC | -4 | 7 | 0 | 0 | 3171 | -4
CCOC(=O)C1=C(O)CSC1=Nc1ccc(Cl)cc1 | -1 | -2 | -4 | -1 | 16689* | -1
CC1CCCN(CC(=O)Nc2ccc(S(=O)(=O)N3CCCCCC3)cc2)C1 (centres undefined) | -3 | -7 | i | 1 | 16175* | 0
COc1ccc(OC)c(N2C(=O)c3ccccc3C2c2nnnn2-c2ccc3c(c2)OCCO3)c1 (centres undefined) | 1 | . | . | 0 | 6505 | -6
O=c1c(O)c(-c2ccc(O)c(O)c2)oc2cc(O)ccc12 | -3 | 58* | 0 | -1 | 5603 | -16
O=C1C=C(O)c2cccc(O)c2C1=O | -4 | -2 | 0 | -1 | 5847 | 2
